MEKK2wt PB1 HTS: raises or lowers MEK5 binding to wildtype human MEKK2 PB1 domain; 290,000 tested, 1.1% active; binding response (% of control), % at 10 µM; Q9Y2U5; bead flow cytometry, Alexa488-MEK5 binding to MEKK2 WT; actives lie on both sides; in the data active = binding response below about 67% or above about 130%
GRK2 aptamer HTS: human GRK2 inhibition via aptamer displacement. P25098. bead flow cytometry, FAM-aptamer displacement from GRK2. inhibition of aptamer binding, % at 10 µM. 330,000 tested, 0.59% active. AID 488847;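 active = inhibition of aptamer binding above 40%, roughly 3 SD of noise, on plates passing a quality check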;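 also: median bead fluorescence of bound FAM aptamer so fluorescent compounds give negative values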
B2AR ag: human beta-2 adrenergic receptor agonism by FAP; AID 504454; response, % (no concentration beside the values); Am2.2-beta2AR cells, FAP receptor internalization, flow cytometry; 340,000 tested, 0.43% active; P07550;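 active = response above a set limit, near 3 SD of response in nonfluorescent compounds, cut at about 42% in these data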
MEKK3 PB1 HTS: modulators (inhibitors or enhancers) of MEK5 binding to human MEKK3 PB1 domain | binding response (% of control), % at 10 µM | 290,000 tested, 1.4% active | bead-based flow cytometry, Alexa488-MEK5 binding to MEKK3; actives lie on both sides; 0 = blocked by unlabeled MEK5, 100 = vehicle | AID 1529;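 active = binding response more than 3 SD above or below the average of its plate-row segment, actives on both sides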;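 also: Alexa488 bead fluorescence after subtracting the streptavidin-only scavenger bead signal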
MEKK2mut PB1 HTS: signal of MEK5 binding to mutant human MEKK2 PB1 domain; bead flow cytometry, Alexa488-MEK5 binding to MEKK2 mutant; percent response, % at 10 µM; 290,000 tested, 0.35% active; in the data active = percent response above about 24%, passing the limit was not always enough
MEKK2wt confirm: raises or lowers MEK5 binding to wildtype human MEKK2, retest | shares compounds with MEKK3 PB1 HTS | bead flow cytometry, Alexa488-MEK5 binding to MEKK2 WT; actives lie on both sides | binding response (% of control), % at 10 µM | 5,900 tested, 2.4% active | AID 1892; in the data active = binding response below about 16% or above about 210%; inactive = in between
MEKK2mut-MEK5: signal of MEK5 binding to mutant human MEKK2, retest. 5,900 tested, 2% active. bead flow cytometry, Alexa488-MEK5 binding to MEKK2 mutant. shares compounds with MEKK3 PB1 HTS. AID 1893. percent response, % at 10 µM; in the data active = percent response mostly above about 71%, no sharp cut-off; inactive = mostly below about 38%;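 also: higher means compound restores mutant binding toward wildtype level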
MEKK3 confirm: confirmation of inhibitors of MEK5 binding to human MEKK3; binding response (% of control), % at 10 µM; bead flow cytometry, Alexa488-MEK5 binding to MEKK3; stronger effect = lower value; 5,900 tested, 1.8% active; shares compounds with MEKK3 PB1 HTS;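 active = binding response below 72% of control, or above a set upper limit, though filed actives all read lower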
Large screens that a line does not name were inactive (follow-up assays come after a bar, where shown); [ ] = remark or other dose. Most compounds without a hit are left out; they make up all but 2.9% or so of the library.

C#CCOCCOCCOCCNc1nc(N2CCN(C(=O)[C@H](CCCCN)n3cc([C@@H](N)C(C)CC)nn3)CC2)nc(N2CCN(C(=O)[C@H](CCCCN)n3cc([C@@H](N)CC(C)C)nn3)CC2)n1 (some centres not stated)	MEKK2wt PB1 HTS 180, MEKK2mut PB1 HTS 60 | MEKK2wt confirm inactive | MEKK2mut-MEK5 inactive | MEKK3 confirm inactive
Cc1c(NC(=O)COc2c(F)c(F)c(F)c(F)c2F)c(=O)n(-c2ccccc2)n1C	none
COc1ccc2nc(NC(=O)Cn3cnc4ccccc4c3=O)sc2c1	MEKK2wt PB1 HTS 49.0[inhibitor], MEKK3 PB1 HTS 68.0[inhibitor] | MEKK2wt confirm inactive | MEKK2mut-MEK5 inactive | MEKK3 confirm inactive
CN(Cc1ccccc1)CC(O)COc1ccc(CNCCc2cccnc2)cc1 (configuration not stated)	MEKK2wt PB1 HTS 187.0, MEKK2mut PB1 HTS 63.0 | MEKK2wt confirm inactive | MEKK2mut-MEK5 inactive | MEKK3 confirm inactive
CCCC(=O)N/C(N)=N/c1nc(C)c2cc(C)ccc2n1	none
CCN1CCN(c2cc(C)c3cc(NC(=O)c4cnccn4)ccc3n2)CC1	none
COC(=O)N/N=C/c1cc(C)n(-c2ccccc2)c1C	MEKK2wt PB1 HTS 1.0[inhibitor], MEKK3 PB1 HTS 1.0[inhibitor] | MEKK2wt confirm inactive | MEKK2mut-MEK5 inactive | MEKK3 confirm inactive
CC(=O)c1c(C)n([O-])c2cc(F)c(F)cc2[n+]1=O	MEKK2wt PB1 HTS -12.0, MEKK3 PB1 HTS 71.0[inhibitor] | MEKK2wt confirm inactive | MEKK2mut-MEK5 inactive | MEKK3 confirm inactive
COc1cc2nc(/C=C/c3ccc(N(C)C)cc3)sc2cc1SC	MEKK2wt PB1 HTS 33[inhibitor] | MEKK2wt confirm inactive | MEKK2mut-MEK5 inactive | MEKK3 confirm inactive
C=CCNC(=O)c1ccc(-n2cccc2)cc1	MEKK3 PB1 HTS 138.0 | MEKK2wt confirm inactive | MEKK2mut-MEK5 inactive | MEKK3 confirm inactive
C#CCOCCOCCOCCNc1nc(N2CCN(C(=O)[C@H](CCC(=O)O)n3cc(C(N)CC(C)C)nn3)CC2)nc(N2CCN(C(=O)[C@H](Cc3ccc(O)cc3)n3cc(C(N)[C@H](C)CC)nn3)CC2)n1 (some centres not stated)	none (no result: B2AR ag)
c1ccc(-c2nc(-c3ccco3)n3ccccc23)cc1	MEKK2wt PB1 HTS 58[inhibitor] | MEKK2wt confirm inactive | MEKK2mut-MEK5 inactive | MEKK3 confirm inactive
Cc1ccc(OCCCC(=O)NC2CCCCC2)cc1	none
Cc1n[nH]c(C)c1N1C(=O)c2cccc3c(N4CCCCCC4)ccc(c23)C1=O	MEKK2wt PB1 HTS 67.0[inhibitor], MEKK2mut PB1 HTS 40.0 | MEKK2wt confirm inactive | MEKK2mut-MEK5 inactive | MEKK3 confirm inactive
COc1cccc(CN2CCCCC2C(=O)O)c1 (configuration not stated)	MEKK3 PB1 HTS 40[inhibitor] | MEKK2wt confirm inactive | MEKK2mut-MEK5 inactive | MEKK3 confirm inactive
COc1ccccc1N(C)S(=O)(=O)c1ccc(C(=O)OCC(=O)Nc2ccccc2F)cc1	MEKK2wt PB1 HTS 45[inhibitor], MEKK3 PB1 HTS 46[inhibitor] | MEKK2wt confirm inactive | MEKK2mut-MEK5 inactive | MEKK3 confirm inactive
O=S(=O)(/C=C/c1ccccc1)N1CCN(c2ccc(F)cc2)CC1	MEKK3 PB1 HTS 74.0[inhibitor] | MEKK2wt confirm inactive | MEKK2mut-MEK5 inactive | MEKK3 confirm inactive
COc1ccc(N(CC(O)Cn2c3ccccc3c3ccccc32)S(=O)(=O)c2ccccc2)cc1 (configuration not stated)	none
CCc1cccc(CC)c1NC(=S)/C(=C(\[O-])c1ccc(Cl)s1)[n+]1ccccc1	none
CCC(C)N=C1SCC(C)(/C=N/O)S1 (configuration not stated)	MEKK2wt PB1 HTS 135, MEKK3 PB1 HTS 128 | MEKK2wt confirm inactive | MEKK2mut-MEK5 inactive | MEKK3 confirm inactive
CC(C)(C)NC(=O)NC(=O)CN1CCN(C(c2ccccc2)c2ccccc2)CC1	MEKK3 PB1 HTS 157.0 | MEKK2wt confirm inactive | MEKK2mut-MEK5 inactive | MEKK3 confirm inactive
CCCN(CCC)S(=O)(=O)c1ccc(C(=O)Nc2nc(-c3ccccc3)c(C(=O)OCC)s2)cc1	none

Assay outcomes as filed in PubChem BioAssay.
